# HP1b binding inh – HTS for Inhibitors of HP1-beta Chromodomain Interactions with Methylated Histone Tails. Chromobox protein homolog 1 (Homo sapiens), P83916. AlphaScreen HP1-beta / biotin-H3K9me3 peptide binding. Potency, µM (titrated, usually from 114 µM), inactives show at the top dose activity change, negative = inhibition, most hits filed as inhibitors. 0.56% of 390,000 active. AID 540317, 2011; also: nearly all actives have a fitted effect of over 70% in size
#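 Compound inhibition of the preformed complex between 50 nM HP1-beta and 50 nM biotinylated H3K9me3 peptide was read by AlphaScreen. Buffer was PBS pH 7.4 with 0.01% Tween-20. Incubations ran 30 min at room temperature, with 10 ug/mL donor/acceptor beads.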
# PLK1 PBD inh – qHTS for Inhibitors of PLK1-PDB (polo-like kinase 1 - polo-box domain): Primary Screen | Serine/threonine-protein kinase PLK1 (Homo sapiens), P53350 | Plk1 PBD binding of FITC phosphopeptide, fluorescence polarization | Potency, µM, for inactives: max response, negative = inhibition, hits mostly inhibitors | 2.8% of 360,000 active | AID 720504, 2013; also: series mostly up to about 57 µM; % is scaled to controls: 0 for no effect and ±100 for the full control effect; nearly all actives have a fitted effect of over 65% in size
# JMJD2A Tudor inh – qHTS Assay for Inhibitors of JMJD2A-Tudor Domain; AID 504339, 2011; Potency, µM (highest dose often 114 µM), for inactives: at the highest dose activity change, negative = inhibition, actives largely listed as inhibitors; AlphaScreen JMJD2A-Tudor / H3K4me3 peptide binding; 4.4% of 390,000 active; Lysine-specific demethylase 4A (Homo sapiens), O75164; also: % is scaled to controls: 0 for no effect and ±100 for the full control effect; nearly all actives have a fitted effect of over 50% in size
# G9a inh – qHTS Assay for Inhibitors of Histone Lysine Methyltransferase G9a; Histone-lysine N-methyltransferase EHMT2 (Homo sapiens), Q96KQ7; Potency, µM (doses to about 102 µM), for inactives: at the top dose activity, negative = inhibition, hits mostly inhibitors; AID 504332, 2011; G9a H3K9 monomethylation, AlphaScreen, 2 h; 8.8% of 350,000 active; also: % is scaled to controls: 0 for no effect and ±100 for the full control effect; nearly all actives have a fitted effect of over 75% in size
#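 Step 1: enzyme (final 20 nM) with compound, 15 min RT. Step 2: substrate peptide 500 nM and SAM 20 uM, 2 h RT. Step 3: anti-H3K9me1 antibody and AlphaScreen beads, 10 min, then plate read.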
# BAZ2B block – qHTS Assay for Inhibitors of BAZ2B; AlphaScreen BAZ2B-H3K14Ac peptide displacement; AID 504333, 2011; Potency, µM (top dose mostly 114 µM), without a hit: at the top dose activity change, negative = inhibition, actives largely listed as inhibitors; 4.4% of 360,000 active; also: % is scaled to controls: 0 for no effect and ±100 for the full control effect; nearly all actives have a fitted effect of over 60% in size
#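 BAZ2B (50 nM) with biotin-H3(5-23)K14Ac peptide (50 nM) in PBS pH 7.4, 0.01% Tween-20, preformed 30 min, then compound 30 min at room temperature; top concentration 110uM. AlphaScreen streptavidin donor/nickel chelate acceptor beads (10 ug/mL final), 20 min dark, signal read.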
# 12-LOX inh – Primary qHTS assay for inhibitors of human arachidonate 12S-lipoxygenase (ALOX12): Round 2; Polyunsaturated fatty acid lipoxygenase ALOX12 (Homo sapiens), P18054; purified 12hLO, xylenol orange hydroperoxide absorbance; Potency, µM (titrated, usually from 108 µM), for inactives: at the highest dose activity change, negative = inhibition, most hits filed as inhibitors; 1.1% of 580,000 active; AID 1671190, 2021; also: % is scaled to controls: 0 for no effect and ±100 for the full control effect
# Target sequence (P18054 whole entry, looked up): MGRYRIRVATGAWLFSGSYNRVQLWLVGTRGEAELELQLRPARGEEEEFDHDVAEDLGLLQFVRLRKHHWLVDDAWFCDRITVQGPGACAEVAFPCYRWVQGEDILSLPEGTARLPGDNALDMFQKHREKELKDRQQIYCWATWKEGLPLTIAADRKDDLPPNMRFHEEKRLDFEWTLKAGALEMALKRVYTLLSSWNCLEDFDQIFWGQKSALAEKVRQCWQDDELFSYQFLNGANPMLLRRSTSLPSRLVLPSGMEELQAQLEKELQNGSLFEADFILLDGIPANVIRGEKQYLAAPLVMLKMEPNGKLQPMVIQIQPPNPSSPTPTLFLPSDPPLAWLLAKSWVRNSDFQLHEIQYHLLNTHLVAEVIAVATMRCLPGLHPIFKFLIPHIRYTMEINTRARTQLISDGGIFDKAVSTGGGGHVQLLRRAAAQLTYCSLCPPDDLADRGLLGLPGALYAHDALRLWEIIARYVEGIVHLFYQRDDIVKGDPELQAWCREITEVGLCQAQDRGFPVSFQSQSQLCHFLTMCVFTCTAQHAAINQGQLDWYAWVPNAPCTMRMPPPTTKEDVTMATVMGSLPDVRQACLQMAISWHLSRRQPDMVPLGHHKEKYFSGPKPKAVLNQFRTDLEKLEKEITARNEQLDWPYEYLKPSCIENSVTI
#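 Hydroperoxide product was detected by ferrous iron/xylenol orange as the 573 to 405 nm absorbance ratio. Arachidonic acid at 40 uM (final) was turned over for 30 min at room temperature by 150 nM human 12hLO, pH 7.0 Hepes buffer, after 15 min compound preincubation.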
# Starred values were filed as active, the others as inactive; ? = inconclusive; . = no result shown; [ ] = remark or other dose. In the library only some 9% were active in any assay of this set; here they are far more common. Calls follow the shape of the dose curve; as a rule, active = well fitted curve in the direction sought with a large enough effect; inconclusive = small, poorly fitted or top-dose-only effect, or another doubt; inactive = no such curve, though single readings can be large; an effect the other way counts as inactive or inconclusive. Potency is read from the fitted curve at half-maximal effect.
SMILES,HP1b binding inh,PLK1 PBD inh,JMJD2A Tudor inh,G9a inh,BAZ2B block,12-LOX inh
CN(CC(=O)Nc1ccc(F)cc1)C(=O)COC(=O)c1ccc(=O)n(Cc2ccccc2)n1,25%,0%,-13%,-6%[2.33 µM],-7%,296%
O=C1NN(c2cccc(Br)c2)C(=O)/C1=C\c1ccccc1,0%,1.5µM*,-33%,20µM*,-35%,5.6µM*
CC(C)C(=O)NC(=S)Nc1ccc(S(=O)(=O)N2CCCC2)cc1,18%,-12%,-12%,?,-17%,?
COCc1cc(CN(C)C(=O)c2oc3c(F)cccc3c2C)[nH]n1,34%,-8%,2%,27%,-21%,1%
O=C(CSc1ccccn1)Nc1nc2ccccc2s1,33%,-1%,1%,13%[59 µM],3%,?
COC(=O)/C(C#N)=C/c1ccc(C)o1,20%,1%,-8%,11%,-6%,0%
COc1ccc(Nc2nc(N)nc(COc3ccc(OC)cc3)n2)cc1,39%,-6%,-12%,17%[59 µM],10%,-1%
CCc1ccccc1NC1=NCC(=O)N1Cc1ccc(OC)cc1,50%,-13%,-13%,45µM*,?,?
Cc1ccccc1S(=O)(=O)N1[C@@H](c2ccc(Br)cc2)C(C(=O)O)=CC[C@H]1c1ccc(Cl)cc1,48%,21µM*,-23%,.,.,?
Nc1nonc1-c1nc2ccccc2n1CC(=O)N/N=C/c1ccc(-c2ccccc2C(=O)O)o1,8%,-20%,-8%[11.4 µM],45µM*,50µM*,-9%
NCC(O)COc1cccc2ccccc12 (configuration not stated),.,.,.,26%[59 µM],.,-3%
CC(=O)C1=C(C)NC(SCC(N)=O)=C(C#N)C1c1ccco1 (configuration not stated),33%,-1%,-15%,?,?,0%
CSc1ccccc1NC(=O)CCc1ccccc1,37%,3%,18%,-2%,1%,-9%
CCc1n[nH]c(=S)n1/N=C/c1ccc2c(c1)OCO2,9%,-8%,4.5µM*,.,-4%,?
CCN(CC)S(=O)(=O)c1ccc2oc(SCC(=O)Nc3cc(C)on3)nc2c1,-56%,6µM*,?,7%[0.501 µM],6%,?
CCn1c2ccccc2c2cc(NC(=O)c3ccccc3[N+](=O)[O-])ccc21,3%,0%,-35%,7.9µM*,-38%,21%
COc1ccc(N2CCN(S(=O)(=O)c3ccc(-n4cnnn4)c(C)c3)CC2)cc1,21%,-9%,-17%,7.1µM*,-12%,-13%
Nc1nc(=S)c2ncn(C3OC(CO)C(O)C3O)c2[nH]1 (configuration not stated),?,11µM*,7.9µM*,2µM*,45µM*,?
Cc1nn2c3ccccc3n(C)c2nc1=O,13%,4%,-12%,0%[59 µM],3%,?
Cc1ccc(S(=O)(=O)/N=C2/NC(=O)/C(=C\c3cc(Br)cc(Br)c3O)S2)cc1,?,19%,50µM*,32µM*,32µM*,.
O=C(COC(=O)c1ccc(F)cc1F)NC1CC1,14%,-12%,-12%,3%,-2%,-9%
Cc1noc(C)c1C(=O)Nc1ccc(S(=O)(=O)N2CCCCC2)cc1,12%,0%,0%,-8%,-4%,0%
COc1cccc(CNc2nc(-c3cccnc3)nc3ccccc23)c1,27%,1%,-20%,-1%,-30%,14%
COc1ccc(C(=O)c2ccc(N3CCOCC3)cc2)c(OC)c1,-2%,-1%,-17%,25µM*,-9%,?

# Screening data from PubChem.
